Among the data in PubChem BioAssay are fluorescence ratio and inhibition values, retold here.

A number with no mark means an inactive call. Active and inactive are the calls of the source. No rule for the calls is given here.

System in one experiment: not listed separately
The experiment is described as follows: Cy5 fluorescence interference with SSB-bound oligo, artefact control for HCV NS3 helicase inhibitor project, biochemical, NIH Clinical Collection, E. coli SSB (AID 743268).
Conditions: not given
Regarding `COCCCOc1ccnc(CS(=O)c2nc3ccccc3[nH]2)c1C` (stereo unspecified), the fluorescence ratio is 0.94.

As for `N=c1nc(N2CCCCC2)cc(N)n1O`, the fluorescence ratio is 0.1 (active).

On to `CC(C)NCC(O)COc1cccc2[nH]ccc12` (stereo unspecified), for which the fluorescence ratio was 0.9.

Turning to `CCn1cc(C(=O)O)c(=O)c2ccc(C)nc21`, the fluorescence ratio is 1.03.

Regarding `CN(C)C(=O)C(CCN1CCC(O)(c2ccc(Cl)cc2)CC1)(c1ccccc1)c1ccccc1`, the fluorescence ratio is 1.06.

For the compound `Cc1cc(NS(=O)(=O)c2ccc(N)cc2)no1`, the fluorescence ratio is 1.03.

For `CCCC(CCC)C(=O)O`, the fluorescence ratio is 1.04.

With `COc1cc(Cc2cnc(N)nc2N)cc(OC)c1OC`, the fluorescence ratio is 0.97.

Turning to `COC(=O)C1=C(C)NC(C)=C(C(=O)OCCN(C)Cc2ccccc2)C1c1cccc([N+](=O)[O-])c1` (stereo unspecified), the fluorescence ratio is 1.15.

In the case of `O=C(CCCN1CCC(O)(c2ccc(Cl)cc2)CC1)c1ccc(F)cc1`, the fluorescence ratio is 0.91.

Turning to `CC(C)(C)NCC(O)c1ccc(O)c(CO)c1` (stereo unspecified), the fluorescence ratio was 0.96.

As to `COc1c2occc2cc2ccc(=O)oc12`, the fluorescence ratio is 0.98.

Turning to `NC(=O)c1cccnc1`, the fluorescence ratio is 1.01.

Regarding `CN/C(=C\[N+](=O)[O-])NCCSCc1ccc(CN(C)C)o1`, the fluorescence ratio was 0.103 (active).

In the case of `CNCCCN1c2ccccc2CCc2ccccc21`, the fluorescence ratio is 0.96.

As for `CN1C(=O)CC[C@H]1c1cccnc1`, the fluorescence ratio was 1.01.

For `CCCC(=O)Nc1ccc(OCC(O)CNC(C)C)c(C(C)=O)c1` (stereo unspecified), the fluorescence ratio is 0.9.

As for `O=C(O)CCc1nc(-c2ccccc2)c(-c2ccccc2)o1`, the fluorescence ratio is 1.04.

Take `CN1CCN(C2=Nc3cc(Cl)ccc3Nc3ccccc32)CC1`: the fluorescence ratio was 1.04.

`COC(=O)C1=C(C)NC(C)=C(C(=O)OC)C1c1ccccc1[N+](=O)[O-]`: the fluorescence ratio was 0.94.

A further experiment relates to Hepatitis C virus NS3 helicase. The experiment is described as follows: HCV NS3 helicase inhibitors, primary screen, biochemical, fluorescence polarization, NIH Clinical Collection (AID 743270). Conditions: NS3 helicase binding to Cy5-dT15 DNA, active compounds read high, concentration not given here.
Turning to `COCCCOc1ccnc(CS(=O)c2nc3ccccc3[nH]2)c1C` (stereo unspecified), the inhibition is -6.33%.

As to `N=c1nc(N2CCCCC2)cc(N)n1O`, the inhibition was -9.55%.

For the compound `CC(C)NCC(O)COc1cccc2[nH]ccc12` (stereo unspecified), the inhibition is -5.91%.

`CCn1cc(C(=O)O)c(=O)c2ccc(C)nc21`: the inhibition is -0.45%.

As to `CN(C)C(=O)C(CCN1CCC(O)(c2ccc(Cl)cc2)CC1)(c1ccccc1)c1ccccc1`, the inhibition was -6.82%.

Consider `Cc1cc(NS(=O)(=O)c2ccc(N)cc2)no1`, for which the inhibition was 0.45%.

Take `CCCC(CCC)C(=O)O`: the inhibition is -1.36%.

`COc1cc(Cc2cnc(N)nc2N)cc(OC)c1OC`: the inhibition was -3.18%.

On to `COC(=O)C1=C(C)NC(C)=C(C(=O)OCCN(C)Cc2ccccc2)C1c1cccc([N+](=O)[O-])c1` (stereo unspecified), for which the inhibition is -1.36%.

As to `O=C(CCCN1CCC(O)(c2ccc(Cl)cc2)CC1)c1ccc(F)cc1`, the inhibition is -12.4%.

For the compound `CC(C)(C)NCC(O)c1ccc(O)c(CO)c1` (stereo unspecified), the inhibition is -1.19%.

For `COc1c2occc2cc2ccc(=O)oc12`, the inhibition is -3.18%.

For the compound `NC(=O)c1cccnc1`, the inhibition is 0.66%.

For `CN/C(=C\[N+](=O)[O-])NCCSCc1ccc(CN(C)C)o1`, the inhibition was 0.45%.

Take `CNCCCN1c2ccccc2CCc2ccccc21`: the inhibition is -2.27%.

Turning to `CN1C(=O)CC[C@H]1c1cccnc1`, the inhibition was 5.15%.

On to `CCCC(=O)Nc1ccc(OCC(O)CNC(C)C)c(C(C)=O)c1` (stereo unspecified), for which the inhibition was -3.18%.

With `O=C(O)CCc1nc(-c2ccccc2)c(-c2ccccc2)o1`, the inhibition was 1.19%.

As for `CC(C(=O)O)c1cccc(C(=O)c2ccccc2)c1` (stereo unspecified), the inhibition is -1.36%.

In the case of `CN1CCN(C2=Nc3cc(Cl)ccc3Nc3ccccc32)CC1`, the inhibition is -2.27%.

As to `COC(=O)C1=C(C)NC(C)=C(C(=O)OC)C1c1ccccc1[N+](=O)[O-]`, the inhibition is -1.19%.
